Screening results deposited in PubChem by The Scripps Research Institute Molecular Screening Center.
Hits are enriched below; roughly 3.5% of the tested compounds scored in any of these assays.
GPR151 activ: activates the human receptor GPR151; activation, % at 11.2 µM; Q8TDV0; actives 1% (n = 650,000); PathHunter beta-arrestin GPR151 cells, luminescence; in the data active = activation above about 4.9%;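 note: 0% = median of compound wells and 100% = cells with positive control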
MITF inh: human MITF inhibition, primary screen; AlphaScreen MITF homodimerization, bead proximity signal; inhibition, % at 2.6 µM; actives 0.91% (n = 650,000); in the data active = inhibition above about 50%;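 note: 0% = vehicle wells with protein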
Target sequence (O75030 whole entry, looked up): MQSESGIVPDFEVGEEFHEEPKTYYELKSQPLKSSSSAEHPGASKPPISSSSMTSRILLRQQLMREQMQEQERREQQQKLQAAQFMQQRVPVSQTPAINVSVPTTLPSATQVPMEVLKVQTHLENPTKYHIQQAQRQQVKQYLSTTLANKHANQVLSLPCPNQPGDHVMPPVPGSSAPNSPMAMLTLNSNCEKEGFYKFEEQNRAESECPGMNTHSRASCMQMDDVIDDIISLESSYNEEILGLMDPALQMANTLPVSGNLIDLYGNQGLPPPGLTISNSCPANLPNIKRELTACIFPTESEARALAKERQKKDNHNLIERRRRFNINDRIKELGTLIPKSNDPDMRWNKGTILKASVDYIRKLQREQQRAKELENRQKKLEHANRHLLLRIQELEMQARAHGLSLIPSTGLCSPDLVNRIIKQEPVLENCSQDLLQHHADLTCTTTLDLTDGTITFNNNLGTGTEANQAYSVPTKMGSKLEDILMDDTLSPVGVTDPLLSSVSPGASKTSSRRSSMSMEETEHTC
FBW7 act: human FBW7 E3 ligase activation, primary screen. normalized activity (activation), % at 26.1 µM. actives 0.13% (n = 650,000). AlphaScreen FBW7–phospho-cyclin E peptide binding, activator screen. AID 1259310. Q969H0; in the data active = normalized activity above about 1.9%;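 note: purified mutant Fbw7 with reduced substrate affinity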
TEAD-YAP block: TEAD-YAP interaction inhibition. actives 1.4% (n = 640,000). inhibition, % at 9.12 µM. HEK-TIYL cells, TEAD-Gal4/YAP UAS-luciferase luminescence; in the data active = inhibition above about 32%;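 note: 0% = median of test compound wells and 100% = reference inhibitor wells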
Starred values were filed as active, the others as inactive.

SMILES | GPR151 activ | MITF inh | FBW7 act | TEAD-YAP block
Cc1cccn2c(CNCCn3cccn3)c(C(=O)N3CCCCC3)nc12 | 0 | 10 | 0 | -7
COCCNc1nccn2c(-c3ccoc3)cnc12 | -1 | 7 | 2.1* | -4
COc1ccc(C(=O)N/N=C/c2ccc(O)c(OC)c2)cc1 | -1 | 0 | 0 | -26
CCc1ccc2nc(N3CCCC(C(=O)O)C3)sc2c1 (stereo not given) | 0 | 9 | 0 | 58*
O=C(COc1ccccc1)Nc1ccccn1 | -4 | 1 | 0 | 21
N#Cc1cc(-c2ccnc(Nc3ccc(-n4cnc(C(F)(F)F)n4)cc3)n2)cc(N2CCNCC2)c1 | 1 | -7 | 1 | -34
O=c1c(-c2ccc(Cl)cc2)c(N2CCN(c3ccccc3)CC2)c1=O | 3 | 1 | 0 | 60*
CCNC(=S)N1CCN(c2ccccc2OC)CC1 | 1 | -9 | 0 | 1
c1cn(Cc2ccc(Nc3nccc(-c4cncc(N5CCOCC5)c4)n3)cc2)cn1 | 0 | 3 | 0 | 68*
COc1ccccc1CNC(=O)CCCn1nnc2ccccc2c1=O | 1 | 34 | 0 | -14
Cc1ccc(C(=O)NCc2cccnc2)o1 | 0 | 5 | 0 | 1
OC1CCN(Cc2ccc3ccccc3c2)CC1 | 1 | -1 | 0 | 4
COc1ccc(-c2nc(NC3CC3)c3ncn(-c4ccccc4)c3n2)cn1 | -1 | 18 | 0 | 48*
COc1cccc(CNC(=O)c2cc3oc4ccccc4c3n2C)c1OC | 0 | 15 | 0 | 36*
COc1cc(C(=O)N2CCN(Cc3ccc(C(F)(F)F)cc3)CC2)cc(OC)c1OC | 1 | 27 | 1 | -2
COc1ccc(-c2nc(NC3CC3)c3ncn(-c4ccsc4)c3n2)cc1 | 2 | 3 | 0 | 50*
COc1ccccc1N1CCN(Cc2cc(Br)c(O)c3ncccc23)CC1 | 0 | 43 | -1 | 81*
O=C(O)c1cc2c3c(c1)C1CC=CC1C(c1ccc(Br)cc1)N3CC1CC=CC21 (stereo not given) | -1 | 72* | 0 | -6
CCN1/C(=C/c2ccc3ccccc3[n+]2CC)Sc2ccc(Br)cc21 | 1 | 16 | -1 | 71*
Cc1cccc(NC(c2ccncc2)c2ccc3cccnc3c2O)n1 (stereo not given) | -1 | 113* | 0 | 68*
COC(=O)C1=NNC2C(=O)N(c3cc([N+](=O)[O-])ccc3C)C(=O)C12 (stereo not given) | -1 | 7 | 0 | 5
CCOc1ccc(OCC(=O)Nc2nccs2)cc1 | -8 | 3 | 0 | 79*
NC(=O)c1ccc(Cl)c(S(=O)(=O)N2CCCCC2)c1 | 1 | 5 | 0 | 6
O=C(C1CC1)N1CCc2cc(Br)cc(S(=O)(=O)Nc3ccccc3F)c21 | -1 | -7 | 0 | 45*
CN(CC(=O)Nc1ccc2c(c1)Cc1ccccc1-2)C(=O)c1c[nH]c2ccccc12 | 0 | 4 | 0 | -9
SMILES | GPR151 activ | MITF inh | FBW7 act | TEAD-YAP block
Cc1cn[nH]c1C1CCCN(Cc2ccco2)C1 (stereo not given) | -1 | 7 | 0 | 14
O=C(NCCOc1ccccc1)C(=O)NCc1ccco1 | 1 | 10 | 0 | 48*
O=C(CCl)Nc1ccc(Cl)c([N+](=O)[O-])c1 | 0 | -6 | 0 | 74*
CC1(C)c2ssc(=S)c2-c2ccccc2N1C(=O)c1ccccc1 | 4 | 17 | -1 | 57*
CCOC(=O)c1ccc2c(c1)C1C=CCC1C(C(=O)O)N2 (stereo not given) | 1 | 76* | 0 | 4
COc1ccc(C2C(C#N)=C(N)Oc3c2sc2ccccc32)c(OC)c1 (stereo not given) | -1 | -3 | 0 | 64*
COc1ccc(C[C@@H](N)c2nc3ccc(-c4cn[nH]c4)cc3c(=O)[nH]2)cc1 | 0 | 24 | 0 | 53*
CC1CCN(c2nc3ncccc3nc2-c2ccccc2)CC1 | 0 | 11 | 2.1* | -1
COc1ccccc1/C=C/CN1CCNC(=O)C1CC(=O)NC1CCC1 (stereo not given) | 0 | -6 | 0 | 7
Cn1c(=O)c2nc(-c3cccc(F)c3)oc2c2ccccc21 | 0 | 1 | 0 | 0
O=C(/C=C/Nc1cccc(Br)c1)c1cccs1 | -1 | -10 | 0 | -55
COC(=O)CN1C(=O)S/C(=C/c2cccc(C)c2)C1=O | 0 | -1 | 0 | -18
COc1ccc2cc3cc(C(=O)NCCc4ccc(OC)c(OC)c4)oc3nc2c1 | 2 | -13 | 0 | 45*
COC(=O)c1ccc2nc(Nc3nc4c(OC)cccc4s3)sc2c1 | -2 | 6 | 1 | 73*
Nc1nonc1-n1nnc(C(=O)N/N=C/c2cccs2)c1CN1CCc2ccccc21 | 2 | -6 | 0 | -1
COc1ccc(OC)c(C(=O)COC(=O)/C=C/c2cccs2)c1 | 2 | 4 | 0 | -4
CC(C)(C)C(=O)/C=C/Nc1ccc(C(=O)O)cc1 | 1 | -13 | 0 | 13
CCN(C(=O)Cc1ccc(Cl)cc1)c1ccccc1 | 1 | 5 | 0 | -1
CC(C)n1cnc2c(Nc3ccccc3)nc(NC3CCC(O)CC3)nc21 (stereo not given) | -8 | 3 | 0 | 68*
COc1ccc(-n2nc(C(=O)NCC(=O)Nc3cc(OC)c(OC)c(OC)c3)c3ccccc3c2=O)cc1OC | 1 | 5 | 0 | 49*
CN(CCCN1c2ccccc2CCc2ccccc21)CC(=O)c1ccc(Cl)cc1 | -2 | 6 | 0 | -6
COCCCN1C(=O)C(O)=C(C(=O)c2ccco2)C1c1ccc(C(C)(C)C)cc1 (stereo not given) | 0 | 19 | 1 | 17
O=C(Nc1sc2c(c1C(=O)O)CCCCC2)c1cccs1 | -8 | 0 | 0 | 42*
COc1ccc2c(c1)c(C)c(C)n2CCc1ccc(C)nc1 | -2 | -6 | 0 | 50*
Nc1ccc(-c2nc3cccnc3s2)cc1 | -8 | -9 | 0 | 34*
SMILES | GPR151 activ | MITF inh | FBW7 act | TEAD-YAP block
CCOC(=O)CCN(Cc1ccccc1F)S(=O)(=O)c1ccc(Br)cc1 | -1 | 15 | 0 | -8
CCOCCOC(=O)c1[nH]c2c(c1C)C(=O)CC(c1cc(OC)c(OC)c(OC)c1)C2 (stereo not given) | 2 | -3 | 0 | 42*
C=CCNC(=S)N/N=C(\C)c1ccccn1 | -3 | 60* | -1 | 89*
COc1ccc(C)c(CN(C)C)c1 | 1 | 13 | 0 | -2
COc1ccc2oc(=O)c(C(=O)Nc3cc(C)ccn3)cc2c1 | 1 | -5 | 0 | 34*
O=C(CSc1nnnn1-c1ccccc1)Nc1ccc(O)cc1 | -1 | -17 | 0 | 10
C=CCNC(=O)/C(C#N)=C/c1sccc1C | 0 | 8 | 0 | -50
CCN1CCN(c2ncnc3c2cnn3-c2ccc(Cl)cc2)CC1 | 0 | 5 | 0 | -58
O=C(Nc1cccnc1)c1ccc(Cl)c(Cl)c1 | 0 | 7 | 0 | -17
Cc1cc(C)c2c(N)c(C(=O)NC(C)c3ccccc3)sc2n1 (stereo not given) | 1 | 16 | 2.3* | -14
Clc1ccc2nc(C3CCN(Cc4nnnn4Cc4cccs4)CC3)[nH]c2c1 | -1 | 12 | 0 | 36*
CN(C)c1ccc(C(=O)/C=C/c2ccccc2)cc1 | -3 | 24 | 0 | -60
